Rows were chosen to be rich in hits. Some 3.4% of all compounds tested hit in one or more screens of this group.
KDM4E inh: blocks human JMJD2E demethylase activity | B2RXH2 | JMJD2E catalytic domain, FDH-coupled NADH fluorescence (FDH is formaldehyde dehydrogenase) | Potency, µM (top dose mostly 57.1 µM), without a hit: at the highest dose activity change, negative = inhibition, usual class: inhibitors | hit rate 1.6% among 230,000; active = well fitted inhibition curve with a large enough effect, not every such curve was filed as active; inconclusive = small, poorly fitted or top-dose-only effect, or another doubt; inactive = no such curve, though single readings can be large or run the other way;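 also: 0% = wells with enzyme and -100% = buffer wells without enzyme; nearly all actives have a fitted effect of over 50% in size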
Target sequence (B2RXH2 1-337 limits assumed): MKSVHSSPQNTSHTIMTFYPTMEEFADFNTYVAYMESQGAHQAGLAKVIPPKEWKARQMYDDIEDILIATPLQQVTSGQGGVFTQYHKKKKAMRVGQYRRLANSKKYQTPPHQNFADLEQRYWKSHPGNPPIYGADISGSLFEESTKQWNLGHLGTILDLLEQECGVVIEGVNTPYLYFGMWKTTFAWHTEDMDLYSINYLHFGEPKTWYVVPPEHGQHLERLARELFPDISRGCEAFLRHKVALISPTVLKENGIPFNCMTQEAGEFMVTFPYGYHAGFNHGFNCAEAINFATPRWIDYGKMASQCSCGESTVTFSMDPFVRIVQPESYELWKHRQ
Tau fibril ThT: tau fibrillization inhibition (ThT binding) | P10636 | hit rate 2.1% among 270,000 | Potency, µM (titrated, usually from 57.4 µM), for the others: top-dose activity, negative = inhibition, most hits filed as inhibitors | recombinant tau K18 P301L, heparin-induced fibrillization, ThT fluorescence; also: nearly all actives have a fitted effect of over 55% in size
Target sequence (P10636 561-689 P618L limits assumed): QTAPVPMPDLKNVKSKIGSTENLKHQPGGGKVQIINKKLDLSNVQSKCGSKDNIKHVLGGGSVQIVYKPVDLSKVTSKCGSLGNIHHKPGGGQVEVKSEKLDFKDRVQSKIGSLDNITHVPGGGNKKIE
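Recombinant human tau K18 fragment […] carrying P301L, 15 uM unlabeled plus 0.24 uM Alexa 594-labeled, was fibrillized with 20 uM heparin in 100 mM sodium acetate pH 7 for 6 hr at 37 C; 30 uM ThT fluorescence read after 1 hr.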
Tau fibril FP: tau fibrillization inhibition (FP); Potency, µM (doses to about 57.7 µM), without a hit: at the highest dose activity, negative = inhibition, actives largely listed as inhibitors; hit rate 0.39% among 280,000; AID 1468; K18 P301L tau heparin fibrillization, Alexa594 FP, 6 h; P10636; also: nearly all actives have a fitted effect of over 55% in size
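FP of Alexa 594-tau after heparin (20 uM) induction. Substrate: human K18 P301L, 15 uM unlabeled, 0.24 uM labeled. Buffer 100 mM sodium acetate pH 7. 6 hr, 37 C.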
Tau fluor cs: counter-screen for tau fibril formation inhibitors. tau K18 P301L (four-repeat tau fragment) Alexa594 fluorescence, heparin fibrillization. Potency, µM (highest dose often 57.7 µM), for inactives: at the top dose activity change, negative = decrease. hit rate 0.93% among 280,000. AID 1463; also: nearly all actives have a fitted effect of over 55% in size
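Human K18 P301L tau (15 uM unlabeled plus 0.24 uM Alexa 594-labeled, final) in 100 mM sodium acetate pH 7 was mixed with compound and 20 uM heparin and incubated 6 hr at 37 C.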
GoLoco inh red: inhibitors of human Gai1-RGS12 GoLoco interaction (red fluorophore); P63096; Gai1:RGS12 GoLoco peptide FP, rhodamine, 10 min; Potency, µM (highest dose often 61.6 µM), for the others: at the highest dose activity, negative = inhibition, most hits filed as inhibitors; hit rate 0.44% among 230,000; AID 880; active = well fitted inhibition curve with a large enough effect, not every such curve was filed as active; inactive = no such curve, though single readings can be large or run the other way; also: nearly all actives have a fitted effect of over 30% in size
Starred values were filed as active, the others as inactive; i = inactive; u = inconclusive; x = no result given; [ ] = another dose, or the depositor's remark. Unless noted, calls follow the shape of the dose curve; as a rule, active = well fitted curve in the direction sought with a large enough effect; inconclusive = small, poorly fitted or top-dose-only effect, or another doubt; inactive = no such curve, though single readings can be large; an effect the other way counts as inactive or inconclusive. Unless noted, % is scaled to controls: 0 for no effect and ±100 for the full control effect; potency is read from the fitted curve at half-maximal effect.

SMILES	KDM4E inh	Tau fibril ThT	Tau fibril FP	Tau fluor cs	GoLoco inh red
CCc1nc(C)cn1S(=O)(=O)c1ccc(Cl)c(Cl)c1OC	x	5.4%	6.6%	-10.3%	x
COc1ccc(C(=O)c2cn(Cc3cccc(C)c3)c3cc4c(cc3c2=O)OCCO4)cc1OC	x	-8.9%	-1.8%	-3.6%	x
O=C(CCCN1C(=O)/C(=C\c2cccs2)SC1=S)Nc1cccc(C(=O)O)c1	4.0%	u	10.8%	-19.6%	16.8%
COc1cc2c(cc1NC(=S)NC(=O)c1c(OC)cccc1OC)oc1ccccc12	-22.4%	-1.3%	28.2µM*	-21.9%	6.3%
O=C(Cn1c(=O)oc2cc(S(=O)(=O)NC3CCCC3)ccc21)Nc1ccc(F)c(F)c1	x	0.2%	-15.3%	-29.8%	x
O=[N+]([O-])c1c(NCCCO)cc(SCc2ccco2)c2nonc12	-7.7%	7.94µM*	u	u	-35.8%
Cn1c(COc2ccccc2)nnc1SCCSc1nnc(COc2ccccc2)n1C	-0.3%	-13.7%	-5.0%	2.0%	8.5%
Cc1ccccc1Nc1c(-c2ccc(O)cc2)nc2c(C)cccn12	x	u	7.9%	25.1µM*[quencher]	x
O=C(/C=C/c1ccccc1)NC(=S)NNC(=O)c1cnccn1	8.91µM*	x	0.9%	-18.7%	4.2%
Nc1ccc2nn(-c3ccccc3)nc2c1	u	u	-1.7%	u	23.7%
COc1ccc2nc(Nc3ccccc3)sc2c1	-2.2%	14.1µM*	10.8%	17.8µM*[quencher]	3.6%
CC(C)(C)c1ccc(OCc2nnc(-c3ccccc3)o2)cc1	x	-18.2%	-3.0%	-14.2%	x
O=c1c2ccccc2nc(COc2ccccc2)n1/N=C/c1ccc(O)cc1O	u	u	-4.5%	15.8µM*[quencher]	-0.3%
Cc1ccc(NC(=O)c2ccc(-n3cccn3)c([N+](=O)[O-])c2)cc1	5.3%	u	-3.8%	-19.0%	-11.6%
CN(C)S(=O)(=O)c1ccc(C(=O)NCCS(=O)(=O)N2CCN(c3ccccc3)CC2)cc1	x	3.4%	-2.4%	5.2%	x
Clc1ccc(-c2nc3ccccn3c2Nc2ccc3c(c2)OCCO3)s1	x	u	11.4%	6.31µM*[quencher]	x
COc1ccc(Cl)cc1NC(=O)CCC(=O)N1CCOc2ccccc21	x	9.5%	u	7.7%	x
O=C(O)CSc1cc(C(=O)c2ccccc2O)cn2c(=O)c3c(-c4ccccc4)csc3nc12	0.5%	25.1µM*	-4.4%	-12.4%	18.9%
COc1ccc(N2CCN(c3oc(/C=C/c4ccccc4OC)nc3C#N)CC2)cc1	x	-4.3%	u	u	x
Cc1cc(C)c(S(=O)(=O)/N=C2/C=C(SCC(=O)O)C(=O)c3ccccc32)cc1C	u	7.08µM*	10µM*	u	51.8%
O=C(Nc1ccc(F)cc1)c1cccnc1NCCc1ccccc1	u	-4.0%	12.6µM*	u	9.3%
C=CCn1c(N)c(C(=O)Nc2cccc(C)c2)c2nc3ccccc3nc21	u	u	u	11.2µM*[quencher]	7.1%
O=C(Nc1ccc(F)cc1F)Nc1csc2ccccc12	-6.4%	u	6.4%	11.2µM*[quencher]	31.0%
Cc1nc(-c2ccc(Cl)cc2)sc1CCNC(=O)c1ccco1	x	u	-4.9%	-14.8%	x
CCCOc1c(Cl)cc(C(=O)N(Cc2cccc(OC)c2)C2CCS(=O)(=O)C2)cc1Cl (stereo not drawn)	x	u	8.2%	-20.8%	x
SMILES	KDM4E inh	Tau fibril ThT	Tau fibril FP	Tau fluor cs	GoLoco inh red
S=C(Nc1ccc2nc(-c3ccccn3)c(-c3ccccn3)nc2c1)N1CCOCC1	u	12.6µM*	u	u	6.0%
COc1ccc(C(=O)Oc2ccc(C(c3c(C)[nH][nH]c3=O)c3c(C)[nH][nH]c3=O)cc2OC)cc1	x	-19.5%	-1.1%	-4.1%	x
Cc1nn(-c2nnc(NCc3ccccc3)nn2)c(C)c1Br	1.2%	14.1µM*	10.5%	u	7.2%
CCN(CC)c1ccc(NC(=S)Nc2ccc(F)cc2)cc1	8.91µM*	12.6µM*	u	u	16.2%
Cc1ccc2c(Cl)cc(Cl)c(OCC(=O)OCC(=O)Nc3ccc(C#N)cc3)c2n1	1.3%	9.3%	u	5.1%	20µM*
Cc1ccc(Cl)cc1Nc1nc(-c2sc(NC(=O)c3ccco3)nc2C)cs1	25.1µM*	u	-0.5%	u	32.0%
CCOc1ccc(-c2[nH]ncc2Oc2ccccc2OC)c(O)c1	u	u	1.3%	14.1µM*[quencher]	8.4%
CCOc1ccc2oc(=O)cc(CN3CCN(c4ccc(OC)cc4)CC3)c2c1	x	-14.3%	-0.5%	-19.1%	x
CCC(C)(C)NC(=O)C1CCN(S(=O)(=O)c2c(C)noc2/C=C/c2ccc(C)cc2)CC1	x	13.1%	3.5%	12.0%	x
N#C/C(=C/c1ccc(N2CCCCC2)o1)C(=O)Nc1ccc2ccccc2c1	25.1µM*	12.6µM*	10.4%	u	-161.0%
Cc1[nH]n(-c2ccc([N+](=O)[O-])cc2)c(=O)c1C=NCC1CCCO1 (stereo not drawn)	-1.7%	-16.9%	1.8%	-7.1%	-2.3%
C=CCOc1ccc2c(c1)C(=NO)c1cc(OCC=C)ccc1-2	-1.2%	7.94µM*	u	u	-0.8%
CC1(C)OC2OC(C(=O)N/N=C/c3cc(Br)ccc3O)C3OC(C)(C)OC3C2O1 (stereo not drawn)	28.2µM*	-6.0%	-0.7%	-11.7%	3.6%
CC(=O)c1ccc(O)c(CSc2nncn2C)c1	u	3.7%	4.1%	8.2%	-9.3%
Oc1cccc(NC(=S)N=Nc2c(O)[nH]c3ccc(Br)cc23)c1	5.9%	6.31µM*	-1.5%	11.2µM*[quencher]	3.8%
CN(C)C(=O)c1ccc(NC(=O)Cn2nnnc2-c2ccccc2F)cc1	x	-1.4%	2.3%	-5.8%	x
C=CCN1C(=O)/C(=C/c2ccc(OCC(=O)O)cc2)S/C1=N/c1nccs1	-2.5%	u	5.0%	-0.1%	5.7%
O=C(Nc1nnc(COc2ccccc2F)s1)Nc1ccccc1F	-0.4%	x	14.1µM*	u	4.1%
CCOC(=O)c1ccc(NC(=O)CSc2cn(CC(=O)N3CCCC3)c3ccccc23)cc1	x	u	-0.2%	-19.0%	x
CC(=O)N(C)C1=C(O)c2ccccc2C(=O)C1=O	-9.1%	28.2µM*	u	-21.1%	-1.0%
Cc1ccc(-n2[nH]c(C)c(/C=N/n3c(C)nc4ccccc4c3=O)c2=O)cc1	u	25.1µM*	u	-29.2%	-3.0%
O=C1CC(c2ccc(O)cc2)Oc2cc(O)cc(O)c21 (stereo not drawn)	-4.7%	-15.7%	3.3%	-23.3%	10.4%
N#CC1=C(N)NC(SCC(=O)Nc2ccccc2)=C(C#N)C12CCCCC2	5.0%	-6.1%	-2.7%	-29.9%	8.1%
CCOC(=O)c1cc(-c2ccccc2)n(CC(=O)NCc2ccccc2OC)c1C	x	-9.3%	-13.6%	-13.9%	x
C/C(=N\NC(=O)c1cc(-c2cccnc2)nc2ccccc12)c1ccc(O)cc1O	0.7%	7.94µM*	19.7%	u	16.0%

Bioassay records: PubChem, National Center for Advancing Translational Sciences (NCATS)
